± gives the standard deviation of the averaged measurements.
Legend:
Test in all cases: promoter activity interaction Z-score (Lux/OD deviation from empty-vector control); higher = stronger promoter induction by the compound
[1] = test system: E. coli BW25113 acrABp lux reporter
How it was run: (§1)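 E. coli BW25113 (wild type or marA, soxS or rob deletion) carrying low-copy luxCDABE promoter reporters grew in 40 µl LB Lennox in 384-well plates at 37°C. Each compound was tested at four 1:2 dilutions in biological duplicates. OD600 and luminescence were read every 30 min for 12 h. Areas were taken over 0–8 h (wild type) or 1–9 h (mutants), and wells below 10% of median growth area were removed. The score is the Z-transformed residual of growth-normalised luminescence fitted against the empty-vector control.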

[2] = test system: E. coli BW25113 micFp lux reporter
How it was run: as §1

[3] = test system: E. coli BW25113 ompFp lux reporter
How it was run: as §1

[4] = test system: E. coli BW25113 robp lux reporter
How it was run: as §1

[5] = 40.6 µg/ml, genetic background: wild type
[6] = 40.6 µg/ml, genetic background: ΔmarA
[7] = 40.6 µg/ml, genetic background: Δrob
[8] = 40.6 µg/ml, genetic background: ΔsoxS
[9] = 81.1 µg/ml, genetic background: wild type
[10] = 81.1 µg/ml, genetic background: ΔmarA
[11] = 81.1 µg/ml, genetic background: Δrob
[12] = 81.1 µg/ml, genetic background: ΔsoxS
[13] = 162.2 µg/ml, genetic background: wild type
[14] = 162.2 µg/ml, genetic background: ΔmarA
[15] = 162.2 µg/ml, genetic background: Δrob
[16] = 162.2 µg/ml, genetic background: ΔsoxS
[17] = 324.4 µg/ml, genetic background: wild type
[18] = 324.4 µg/ml, genetic background: ΔmarA
[19] = 324.4 µg/ml, genetic background: Δrob
[20] = 324.4 µg/ml, genetic background: ΔsoxS

SMILES: C=C[C@H]1CN2CC[C@H]1C[C@H]2[C@H](O)c1ccnc2ccc(OC)cc12 [Quinine]
- promoter activity interaction Z-score [1, 5]: -0.0276 ± 0.14
- promoter activity interaction Z-score [1, 6]: 0.379 ± 1.7
- promoter activity interaction Z-score [1, 7]: -0.214 ± 0.025
- promoter activity interaction Z-score [1, 8]: -0.207 ± 0.36
- promoter activity interaction Z-score [1, 9]: -0.0617 ± 0.23
- promoter activity interaction Z-score [1, 10]: 0.66 ± 0.57
- promoter activity interaction Z-score [1, 11]: -0.0693 ± 0.15
- promoter activity interaction Z-score [1, 12]: 0.146 ± 0.074
- promoter activity interaction Z-score [1, 13]: -0.321 ± 0.19
- promoter activity interaction Z-score [1, 14]: -0.122 ± 1
- promoter activity interaction Z-score [1, 15]: 0.00483 ± 0.12
- promoter activity interaction Z-score [1, 16]: -0.386 ± 0.088
- promoter activity interaction Z-score [1, 17]: -0.269 ± 0.44
- promoter activity interaction Z-score [1, 18]: -0.173 ± 0.094
- promoter activity interaction Z-score [1, 19]: 0.046 ± 0.023
- promoter activity interaction Z-score [1, 20]: -0.181 ± 0.2
- promoter activity interaction Z-score [2, 5]: 0.322 ± 0.35
- promoter activity interaction Z-score [2, 6]: 0.0116 ± 0.1
- promoter activity interaction Z-score [2, 7]: -0.133 ± 0.038
- promoter activity interaction Z-score [2, 8]: -0.0747 ± 0.16
- promoter activity interaction Z-score [2, 9]: 0.106 ± 0.04
- promoter activity interaction Z-score [2, 10]: 0.118 ± 0.17
- promoter activity interaction Z-score [2, 11]: -0.0678 ± 0.18
- promoter activity interaction Z-score [2, 12]: 0.253 ± 0.078
- promoter activity interaction Z-score [2, 13]: 0.0719 ± 0.29
- promoter activity interaction Z-score [2, 14]: 0.23 ± 0.0035
- promoter activity interaction Z-score [2, 15]: 0.137 ± 0.068
- promoter activity interaction Z-score [2, 16]: 0.356 ± 0.086
- promoter activity interaction Z-score [2, 17]: 0.7474 ± 0.0019
- promoter activity interaction Z-score [2, 18]: 0.582 ± 0.025
- promoter activity interaction Z-score [2, 19]: 0.201 ± 0.17
- promoter activity interaction Z-score [2, 20]: 1.13 ± 0.047
- promoter activity interaction Z-score [3, 5]: 0.0547 ± 0.22
- promoter activity interaction Z-score [3, 6]: -0.33 ± 0.1
- promoter activity interaction Z-score [3, 7]: -0.566 ± 0.33
- promoter activity interaction Z-score [3, 8]: 0.39 ± 0.047
- promoter activity interaction Z-score [3, 9]: -0.0322 ± 0.074
- promoter activity interaction Z-score [3, 10]: 0.401 ± 0.48
- promoter activity interaction Z-score [3, 11]: 0.0636 ± 0.022
- promoter activity interaction Z-score [3, 12]: 0.369 ± 0.07
- promoter activity interaction Z-score [3, 13]: -0.435 ± 0.35
- promoter activity interaction Z-score [3, 14]: -0.0896 ± 0.32
- promoter activity interaction Z-score [3, 15]: 0.318 ± 0.14
- promoter activity interaction Z-score [3, 16]: -0.194 ± 0.092
- promoter activity interaction Z-score [3, 17]: -0.15 ± 0.097
- promoter activity interaction Z-score [3, 18]: 0.352 ± 0.51
- promoter activity interaction Z-score [3, 19]: -0.0516 ± 0.19
- promoter activity interaction Z-score [3, 20]: -0.0712 ± 0.12
- promoter activity interaction Z-score [4, 5]: 0.233 ± 0.19
- promoter activity interaction Z-score [4, 6]: -0.32 ± 0.61
- promoter activity interaction Z-score [4, 7]: -0.0483 ± 0.15
- promoter activity interaction Z-score [4, 8]: 0.121 ± 0.51
- promoter activity interaction Z-score [4, 9]: -0.103 ± 0.11
- promoter activity interaction Z-score [4, 10]: 0.432 ± 0.065
- promoter activity interaction Z-score [4, 11]: 0.674 ± 0.12
- promoter activity interaction Z-score [4, 12]: 0.933 ± 0.31
- promoter activity interaction Z-score [4, 13]: -0.361 ± 0.36
- promoter activity interaction Z-score [4, 14]: 0.246 ± 0.82
- promoter activity interaction Z-score [4, 15]: 0.504 ± 0.18
- promoter activity interaction Z-score [4, 16]: 0.352 ± 0.57
